From PubChem BioAssay (NCATS)
Results filed as inconclusive are left out. The source made the active and inactive calls. Calls come from the whole dose curve; as a rule, active = well fitted inhibition curve with a large enough effect; inconclusive = small, poorly fitted or top-dose-only effect; inactive = flat fitted curve, though single readings scatter.

Key:
[1] = qHTS profiling for inhibitors of Plasmodium falciparum proliferation (AID 504749); note: nearly all actives have a fitted effect of over 60% in size;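 for activity, negative = inhibition: 0% = DMSO vehicle and full inhibition = artemisinin control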; conditions: P. falciparum in erythrocytes, SYBR Green DNA, 72 h
Summary of the method: (§1)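 P. falciparum-infected erythrocytes (0.3% parasitemia, 2.5% hematocrit final) were exposed to compounds for 72 h at 37 C in 5% CO2, then lysed with SYBR Green buffer overnight at room temperature; parasite DNA fluorescence was normalized to artemisinin and DMSO controls.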

3D7 = assay: as above; conditions: P. falciparum in erythrocytes, SYBR Green DNA, 72 h; series mostly up to 28.7 µM
Summary of the method: as §1

7G8 = assay: as above; conditions: P. falciparum in erythrocytes, SYBR Green DNA, 72 h; series mostly up to 28.7 µM
Summary of the method: as §1

AA1029 = assay: as above; conditions: P. falciparum in erythrocytes, SYBR Green DNA, 72 h; series mostly up to 28.7 µM
Summary of the method: as §1

AS120 = assay: as above; conditions: P. falciparum in erythrocytes, SYBR Green DNA, 72 h; series mostly up to 28.7 µM
Summary of the method: as §1

ATS189 = assay: as above; conditions: P. falciparum in erythrocytes, SYBR Green DNA, 72 h; series mostly up to 28.7 µM
Summary of the method: as §1

ATS95 = assay: as above; conditions: P. falciparum in erythrocytes, SYBR Green DNA, 72 h; series mostly up to 28.7 µM
Summary of the method: as §1

C2A = assay: as above; conditions: P. falciparum in erythrocytes, SYBR Green DNA, 72 h; series mostly up to 28.7 µM
Summary of the method: as §1

CP185 = assay: as above; conditions: P. falciparum in erythrocytes, SYBR Green DNA, 72 h; series mostly up to 28.7 µM
Summary of the method: as §1

CP191 = assay: as above; conditions: P. falciparum in erythrocytes, SYBR Green DNA, 72 h; series mostly up to 28.7 µM
Summary of the method: as §1

CP192 = assay: as above; conditions: P. falciparum in erythrocytes, SYBR Green DNA, 72 h; series mostly up to 28.7 µM
Summary of the method: as §1

CP194 = assay: as above; conditions: P. falciparum in erythrocytes, SYBR Green DNA, 72 h; series mostly up to 28.7 µM
Summary of the method: as §1

CP201 = assay: as above; conditions: P. falciparum in erythrocytes, SYBR Green DNA, 72 h; series mostly up to 28.7 µM
Summary of the method: as §1

CP203 = assay: as above; conditions: P. falciparum in erythrocytes, SYBR Green DNA, 72 h; series mostly up to 28.7 µM
Summary of the method: as §1

CP211 = assay: as above; conditions: P. falciparum in erythrocytes, SYBR Green DNA, 72 h; series mostly up to 28.7 µM
Summary of the method: as §1

CP215 = assay: as above; conditions: P. falciparum in erythrocytes, SYBR Green DNA, 72 h; series mostly up to 28.7 µM
Summary of the method: as §1

CP217 = assay: as above; conditions: P. falciparum in erythrocytes, SYBR Green DNA, 72 h; series mostly up to 28.7 µM
Summary of the method: as §1

CP237 = assay: as above; conditions: P. falciparum in erythrocytes, SYBR Green DNA, 72 h; series mostly up to 28.7 µM
Summary of the method: as §1

CP238 = assay: as above; conditions: P. falciparum in erythrocytes, SYBR Green DNA, 72 h; series mostly up to 28.7 µM
Summary of the method: as §1

CP247 = assay: as above; conditions: P. falciparum in erythrocytes, SYBR Green DNA, 72 h; series mostly up to 28.7 µM
Summary of the method: as §1

[2] = at 12.8 µM (top of the series), parasite line A
[3] = at 28.7 µM (top of the series), parasite line A
[4] = at 28.7 µM (top of the series), parasite line B
Potency is the fitted concentration of half-maximal effect.

C[C@H]1C[C@@H]2[C@@H]([C@@H](O)C[C@@]3(C)[C@H]2CC[C@]3(O)C(=O)CO)[C@@]2(C)C=CC(=O)C=C12
inactive: activity, negative = inhibition [1, 2] -0.344% | activity, negative = inhibition ([1]; at 12.8 µM (top of the series), parasite line B) -25.6% | Potency (3D7) | Potency (7G8) | Potency (AA1029) | Potency (AS120) | Potency (ATS189) | Potency (ATS95) | Potency (C2A) | Potency (CP185) | Potency (CP191) | Potency (CP192) | Potency (CP194) | Potency (CP201) | Potency (CP203) | Potency (CP211) | Potency (CP215) | Potency (CP217) | Potency (CP237) | Potency (CP238) | Potency (CP247)

Nc1ccn([C@@H]2O[C@H](CO)[C@H](O)C2(F)F)c(=O)n1
active: Potency ([1]; parasite line A) 5620 nM | Potency ([1]; parasite line B) 316 nM | Potency (3D7) 3160 nM | Potency (7G8) 2820 nM | Potency (AA1029) 1580 nM | Potency (AS120) 3550 nM | Potency (ATS189) 3980 nM | Potency (ATS95) 5620 nM | Potency (C2A) 3980 nM | Potency (CP185) 5620 nM | Potency (CP191) 1410 nM | Potency (CP192) 6010 nM | Potency (CP194) 6750 nM | Potency (CP201) 2130 nM | Potency (CP203) 2690 nM | Potency (CP211) 2390 nM | Potency (CP215) 6010 nM | Potency (CP217) 4470 nM | Potency (CP237) 3550 nM | Potency (CP238) 3980 nM | Potency (CP247) 1410 nM

CC[C@H]1CN2CCc3cc(OC)c(OC)cc3[C@H]2C[C@@H]1C[C@@H]1NCCc2cc(OC)c(OC)cc21
active: Potency ([1]; parasite line A) 316 nM | Potency ([1]; parasite line B) 282 nM | Potency (3D7) 224 nM | Potency (7G8) 126 nM | Potency (AA1029) 316 nM | Potency (AS120) 316 nM | Potency (ATS189) 708 nM | Potency (ATS95) 282 nM | Potency (C2A) 224 nM | Potency (CP185) 316 nM | Potency (CP192) 536 nM | Potency (CP194) 601 nM | Potency (CP201) 675 nM | Potency (CP203) 379 nM | Potency (CP211) 675 nM | Potency (CP215) 536 nM | Potency (CP217) 708 nM | Potency (CP237) 126 nM | Potency (CP238) 316 nM | Potency (CP247) 398 nM

COc1cc(C(=O)NS(=O)(=O)c2ccccc2C)ccc1Cc1cn(C)c2ccc(NC(=O)OC3CCCC3)cc12
active: Potency (7G8) 12600 nM
inactive: activity, negative = inhibition [1, 3] -4.29% | Potency (3D7) | Potency (AA1029) | Potency (AS120) | Potency (ATS95) | Potency (C2A) | Potency (CP185) | Potency (CP191) | Potency (CP192) | Potency (CP201) | Potency (CP237) | Potency (CP238)

O=C(O)CO.[NH2-].[NH2-].[Pt+2]
inactive: activity, negative = inhibition [1, 3] 12% | activity, negative = inhibition [1, 4] 15.6% | Potency (3D7) | Potency (7G8) | Potency (AA1029) | Potency (AS120) | Potency (ATS189) | Potency (ATS95) | Potency (C2A) | Potency (CP185) | Potency (CP191) | Potency (CP192) | Potency (CP194) | Potency (CP201) | Potency (CP203) | Potency (CP211) | Potency (CP215) | Potency (CP217) | Potency (CP237) | Potency (CP238) | Potency (CP247)

O=c1[nH]c(=O)n(C2CCCO2)cc1F (stereo not given)
inactive: activity, negative = inhibition [1, 3] 8.19% | activity, negative = inhibition [1, 4] 12.8% | Potency (3D7) | Potency (7G8) | Potency (AA1029) | Potency (AS120) | Potency (ATS189) | Potency (ATS95) | Potency (C2A) | Potency (CP185) | Potency (CP191) | Potency (CP192) | Potency (CP194) | Potency (CP201) | Potency (CP203) | Potency (CP211) | Potency (CP217) | Potency (CP237) | Potency (CP238) | Potency (CP247)

CC1(C)O[C@@H]2C[C@@H]3[C@H]4C[C@@H](F)C5=CC(=O)C=C[C@]5(C)[C@@]4(F)[C@@H](O)C[C@]3(C)[C@]2(C(=O)CO)O1
inactive: activity, negative = inhibition [1, 3] 4.83% | activity, negative = inhibition [1, 4] 2.94% | Potency (3D7) | Potency (AA1029) | Potency (AS120) | Potency (ATS189) | Potency (ATS95) | Potency (C2A) | Potency (CP185) | Potency (CP191) | Potency (CP217) | Potency (CP237) | Potency (CP238) | Potency (CP247)
active: Potency (CP194) 15100 nM

Nc1ccc(S(=O)(=O)Nc2ncccn2)cc1
inactive: activity, negative = inhibition [1, 2] 8.9% | Potency (3D7) | Potency (7G8) | Potency (AA1029) | Potency (AS120) | Potency (ATS189) | Potency (ATS95) | Potency (C2A) | Potency (CP185) | Potency (CP191) | Potency (CP192) | Potency (CP194) | Potency (CP201) | Potency (CP203) | Potency (CP211) | Potency (CP217) | Potency (CP237) | Potency (CP238) | Potency (CP247)
